From PubChem BioAssay (NCI)
This is part of a sample that, as a whole, favours compounds with a hit. Of some 83,000 tested, about 20% had one in any assay.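 Single-dose data. Exposure time 48 hours. Values below 10 considered active.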 Calls of active or inactive are those of the source.

Test system: HL-60(TB) leukemia
Experiment: NCI-60 one-dose screen, 48 h (100 = growth as untreated, 0 = no growth, -100 = all killed)
Conditions: 10 µM unless noted

Question: How did the growth turn out when N#C/C(=C\c1ccc(-c2ccc(Br)cc2)o1)c1nc(-c2cccs2)cs1 was run?
Answer: 92.7% (inactive)

Question: For CCOC(=O)c1c(C)nc2ccccc2c1/C=C/c1ccccc1, which growth is on record?
Answer: 81.8% (inactive)

Question: NS(=O)(=O)c1cn(-c2ncnc3nc[nH]c23)ccc1=O was tested. Which growth did it give?
Answer: 79.5% (inactive)

Question: For C#CCN=C[C@]12CC[C@@H](C(=C)C)[C@@H]1[C@H]1CC[C@@H]3[C@@]4(C)CCC(=O)C(C)(C)[C@@H]4CC[C@@]3(C)[C@]1(C)CC2, which growth is on record?
Answer: -14.3% (active)

Question: Which growth does the source give for OCCN1CCN(CCCN2c3ccccc3Sc3ccc(C(F)(F)F)cc32)CC1 here?
Answer: 32.7% (inactive)

Question: For O=C(Nc1ccc(-c2nc3ccc(NC(=O)c4ccc(Cl)cc4)cc3[nH]2)cc1)c1ccc(Cl)cc1, which growth is on record?
Answer: -45.9% (active)

Question: With CN1C(=O)N(C)C2C1NN=c1s/c(=C\c3ccc(F)cc3)c(=O)n12 (stereo not given) as the compound, how does the growth read?
Answer: -22.4% (active)

Question: COc1ccc(-c2nn(C(=O)c3cc(OC)c(OC)c(OC)c3)c3cc(N)ccc23)cc1 was tested. Which growth did it give?
Answer: 5.67% (active)

Question: Cc1ccc2nc(-c3ccc(N(C)C)c(Br)c3)cn2c1 was tested. Which growth did it give?
Answer: 36.8% (inactive)

Question: With Cc1ccc(C2CC3c4ccccc4C2C2CCCCN32)cc1 (stereo not given) as the compound, how does the growth read?
Answer: 52.8% (inactive)

Question: With C=CCc1c2c(c(OC)c3ccoc13)C(=O)/C(=C/c1ccccc1OC)O2 as the compound, how does the growth read?
Answer: 68.8% (inactive)

Question: CCOc1ccc(NC(=O)CSc2oc(-c3ccccc3)nc2S(=O)(=O)c2ccc(C)cc2)cc1 was tested. Which growth did it give?
Answer: 65.6% (inactive)

Question: O=S(=O)(NCC[C@@H]1C[C@H]1c1ccc2ccccc2c1)c1ccc(C(F)(F)F)cc1 was tested. Which growth did it give?
Answer: 96.5% (inactive)

Question: For O=S(=O)(NCCCNc1cc(-c2cn(-c3ccccc3)nc2-c2ccccc2)ccn1)c1ccc(C(F)(F)F)cc1, which growth is on record?
Answer: 39.1% (inactive)

Question: With O=C(N/N=C/c1c(Cl)cccc1Cl)c1ccccc1Nc1cccc(C(F)(F)F)c1 as the compound, how does the growth read?
Answer: 95.3% (inactive)

Question: For CCOC(=O)c1c(C)c(C(=O)OCC)n(C)c1C, which growth is on record?
Answer: 85.9% (inactive)

Question: O=C(O)c1cn(C2CC2)c2cc(N3CCN(C(=O)/C=C/c4ccc(Cl)cc4)CC3)c(F)cc2c1=O was tested. Which growth did it give?
Answer: 60.4% (inactive)

Question: With C[C@@H]1CC[C@@H]2[C@@H]1[C@H](OC(=O)c1ccc3ccccc3c1)[C@]1(C3CCCCC3)C[C@@H](OC(=O)CO)[C@@]2(C)O1 as the compound, how does the growth read?
Answer: 30.6% (inactive)

Question: O=C(CCl)n1nnnc1Cc1ccccc1 was tested. Which growth did it give?
Answer: 83.5% (inactive)

Question: Cc1csc(-c2nnc(Nc3ccc(Oc4ncccc4-c4ccnc(N)n4)cc3)c3ccccc23)c1 was tested. Which growth did it give?
Answer: 12.9% (inactive)

Question: How did the growth turn out when O=C1CC(=O)N(c2ccccc2)O1 was run?
Answer: 103% (inactive)

Question: Cc1csc(-c2ccc3c(c2)COC3(CCCN(C)C)c2ccc(F)cc2)c1 (stereo not given) was tested. Which growth did it give?
Answer: -47.9% (active)

Question: For Cc1[nH]c(C(=O)Nc2cccc(OC3CCNCC3)c2)c(Cl)c1Cl, which growth is on record?
Answer: 54.9% (inactive)

Question: For CN1CCN(c2cc3c(cc2F)c(=O)c(C(=O)O)cn3-c2ccc(F)cc2)CC1, which growth is on record?
Answer: 99.3% (inactive)

Question: For COc1ccccc1/C=N\NC(=S)Nc1ccc(F)cc1, which growth is on record?
Answer: 94.5% (inactive)

Question: For CCCC(C)(C)COC(=O)c1cccc(N)c1, which growth is on record?
Answer: 57.8% (inactive)

Question: How did the growth turn out when COc1ccc(/C=N/C2=C(C#N)C(c3ccccc3)c3ccc4ccccc4c3O2)cc1 (stereo not given) was run?
Answer: 1.71% (active)

Question: C#CC#CC#CC#CC#CC#CC#CC#CC[C@H]1OC[C@@H](COC(=O)O[C@@H](C(=O)O[C@H]2C[C@@]3(O)[C@@H](OC(=O)c4ccccc4)[C@@H]4[C@]5(OC(C)=O)CO[C@@H]5C[C@H](O)[C@@]4(C)C(=O)[C@H](OC(C)=O)C(=C2C)C3(C)C)[C@@H](NC(=O)c2ccccc2)c2ccccc2)O1 was tested. Which growth did it give?
Answer: 6.5% (active)

Question: How did the growth turn out when Nc1cc(-c2ccc(Cl)cc2)nn1-c1nc(-c2ccc(Br)cc2)cs1 was run?
Answer: 96.3% (inactive)

Question: How did the growth turn out when O=C1/C(=C\c2cccn2Cc2ccccc2)c2ccccc2N1c1c(Cl)cccc1Cl was run?
Answer: 71% (inactive)

Question: Which growth does the source give for C=C1CC2(OC1=O)C(=O)N(CCCCCCCN1C(=O)C3(CC(=C)C(=O)O3)c3ccccc31)c1ccccc12 (stereo not given) here?
Answer: 11.7% (inactive)

Question: With COc1c(-c2cc(-c3ccc(C)o3)[nH]c(=O)n2)c(O)cc2occc12 as the compound, how does the growth read?
Answer: 38.2% (inactive)

Question: With Cc1ccc(NCN2C(=O)c3ccccc3C2=O)c(C)n1 as the compound, how does the growth read?
Answer: 97.8% (inactive)

Question: For c1ccc2c(-c3nc(N4CCOCC4)c4c5c(sc4n3)CCCCCC5)cccc2c1, which growth is on record?
Answer: 114% (inactive)

Question: How did the growth turn out when CCOC(=O)C1=C(C)c2ccc(OC)c(OC)c2C1 was run?
Answer: 106% (inactive)

Question: Which growth does the source give for CN(C)CCCNC(=O)C(c1ccccc1)c1ccccc1 here?
Answer: 106% (inactive)

Question: With Cn1[nH]cc(/C=N/C(N)=O)c1=O as the compound, how does the growth read?
Answer: 110% (inactive)

Question: CCCN1CCN(c2ccc3nc(-c4ccc5nc(-c6ccc(OCC)cc6)[nH]c5c4)[nH]c3c2)CC1 was tested. Which growth did it give?
Answer: 16.9% (inactive)

Question: How did the growth turn out when COc1cnc2c(c1)C(=O)c1c-2n(CCCN2CCCC2)c(=O)c2cc(Cl)ccc12 was run?
Answer: 27.9% (inactive)

Question: Which growth does the source give for CCN(CC)CCOC(=O)c1ccc(NC(=O)Nc2cccc(Cl)c2)cc1 here?
Answer: 103% (inactive)
